Test results as given in PubChem BioAssay AID1159580 (chemical genetic matrix, 2015).
Where “and” joins values, the source holds several entries; their conditions need not be identical. Equal values may be shown once. Hit rate of the full screen: of about 5,500 compounds, about 2,000 (36%) were called active. About 18% were inconclusive and are not listed. No stated cut-off is given here; in the data, active means normalized growth mostly below about 0.91 (no sharp cut-off); inconclusive means no clear call, values can overlap the other calls; inactive means mostly above about 0.92. The list shows a part of the results.

Assay: chemical genetic growth profiling, strain panel (AID 1159580);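 further: tested at 20 µM; growth read once vehicle control cultures reached saturation at 30 °C; 1 = growth at the plate median or of vehicle wells; lower values mean less growth of the strain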
Conditions: S. cerevisiae deletion strains, growth OD

Measured: normalized growth

CCS(=O)(=O)CCn1c([N+](=O)[O-])cnc1C
inactive: locus YAL013W, strain DEP1, hits give low values 1.03 | locus YAL021C, strain ccr4, hits give low values 0.999 | locus YAL026C, strain drs2, hits give low values 0.995 | locus YAL030W, strain snc1, hits give low values 1.01 | locus YBL061C, strain skt5, hits give low values 1.01 | locus YBR009C, strain hhf1, hits give low values 0.962 | locus YBR021W, strain FUR4, hits give low values 1.01 | locus YBR023C, strain chs3, hits give low values 0.998 | locus YBR171W, strain sec66, hits give low values 1 | locus YBR229C, strain ROT2, hits give low values 1.01 | locus YBR231C, strain swc5, hits give low values 1 | locus YBR279W, strain paf1, hits give low values 0.985 | locus YCL011C, strain gbp2, hits give low values 1 | locus YCL016C, strain dcc1, hits give low values 1.02 | locus YCL029C, strain bik1, hits give low values 1.01 | locus YCL061C, strain MRC1, hits give low values 1.01 | locus YCL069W, strain vba3, hits give low values 0.974 | locus YCR088W, strain abp1, hits give low values 0.986 | locus YDL005C, strain med2, hits give low values 1.01 | locus YDL035C, strain GPR1, hits give low values 1.04 | locus YDL040C, strain nat1, hits give low values 0.995 | locus YDL074C, strain BRE1, hits give low values 1.06 | locus YDL101C, strain DUN1, hits give low values 1.01 | locus YDL134C, strain PPH21, hits give low values 1 | locus YDL185W, strain tfp1, hits give low values 1.02 | locus YDL192W, strain arf1, hits give low values 1.01 | locus YDR001C, strain nth1, hits give low values 0.991 | locus YDR069C, strain doa4, hits give low values 0.977 | locus YDR101C, strain arx1, hits give low values 1.01 | locus YDR137W, strain rgp1, hits give low values 0.957 | locus YDR150W, strain NUM1, hits give low values 1.02 | locus YDR159W, strain sac3, hits give low values 0.965 | locus YDR162C, strain NBP2, hits give low values 1.02 | locus YDR195W, strain ref2 0.952 | locus YDR297W, strain sur2, hits give low values 1 | locus YDR318W, strain mcm21, hits give low values 1.04 | locus YDR334W, strain swr1, hits give low values 0.966 | locus YDR335W, strain msn5, hits give low values 0.993 | locus YDR388W, hits give low values 1.01 | locus YDR392W, strain spt3, hits give low values 1.02 | locus YDR502C, strain sam2, hits give low values 1.01 | locus YEL003W, strain gim4, hits give low values 0.995 | locus YEL037C, strain rad23, hits give low values 0.981 | locus YEL061C, strain CIN8 (second series), hits give low values 0.998 | locus YEL061C, strain CIN8, hits give low values 1.01 | locus YER015W, strain faa2, hits give low values 1 | locus YER016W, strain bim1, hits give low values 1.01 | locus YER110C, hits give low values 1.02 | locus YER111C, strain swi4, hits give low values 1.02 | locus YER155C, strain BEM2 (second series), hits give low values 0.99 | locus YER155C, strain BEM2, hits give low values 0.996 | locus YER167W, strain BCK2, hits give low values 1.05 | locus YFR010W, strain ubp6, hits give low values 0.967 | locus YGL078C, strain dbp3, hits give low values 1 | locus YGL086W, strain mad1, hits give low values 1.05 | locus YGL167C, strain pmr1, hits give low values 0.994 | locus YGL173C, strain kem1, hits give low values 1.02 | locus YGL227W, strain vid30, hits give low values 1 | locus YGL240W, strain doc1, hits give low values 0.977 | locus YGL248W, strain PDE1, hits give low values 1 | locus YGL253W, strain hxk2, hits give low values 0.997 | locus YGR078C, strain PAC10, hits give low values 1.03 | locus YGR135W, strain pre9, hits give low values 1.01 | locus YGR229C, strain SMI1, hits give low values 1.02 | locus YGR252W, strain gcn5, hits give low values 1.01 | locus YHR013C, strain ard1, hits give low values 1.04 | locus YHR027C, strain rpn1, hits give low values 1.01 | locus YHR030C, strain SLT2, hits give low values 1.01 and 0.981 | locus YHR079C, strain IRE1 (second series), hits give low values 1.02 | locus YHR079C, strain IRE1, hits give low values 0.957 | locus YHR094C, strain hxt1, hits give low values 1.01 | locus YHR129C, strain ARP1, hits give low values 1.01 | locus YHR142W, strain chs7, hits give low values 1.01 | locus YHR200W, strain rpn10, hits give low values 1.02 | locus YIL066C, strain RNR3, hits give low values 1.02 | locus YIL073C, strain SPO22, hits give low values 1.1 | locus YIL125W, strain kgd1, hits give low values 1.01 | locus YIR030C, strain dcg1, hits give low values 1.01 | locus YJL092W, strain hpr5, hits give low values 1 | locus YJL095W, strain BCK1 (second series), hits give low values 0.989 | locus YJL095W, strain BCK1, hits give low values 1.02 and 0.959 | locus YJL115W, strain asf1, hits give low values 0.98 | locus YJL129C, strain trk1, hits give low values 1 | locus YJL134W, strain LCB3, hits give low values 1.01 | locus YJL154C, strain vps35, hits give low values 0.984 | locus YJL164C, strain tpk1, hits give low values 1 | locus YJL166W, strain qcr8, hits give low values 0.996 | locus YJL168C, strain set2, hits give low values 1.01 | locus YJL187C, strain SWE1 (second series), hits give low values 1.01 | locus YJR043C, strain POL32, hits give low values 1.08 | locus YJR066W, strain TOR1, hits give low values 0.945
